Tgondii IFNg: T. gondii growth inhibition with IFN-gamma, primary screen, cell-based; activity change, negative = inhibition, % (test concentration not listed); Toxoplasma gondii growth in IFN-gamma-treated host cells; hits give low values; actives 3.8% (n = 69,000); in the data active = activity change below about -70%, passing the limit was not always enough;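 note: host cells are HeLa cells infected with Toxoplasma gondii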
* hit, by the source's call; i = inactive; ! = a repeat was not active. Many of the other results were omitted from the sample, so hits are more common in it than they were.

SMILES | Tgondii IFNg
CC(C)c1cc(C(=O)O)nn1C1CCS(=O)(=O)C1 (stereo not drawn) | 13
O=C(CN1C(=O)CCc2cc(S(=O)(=O)N3CCCC3)ccc21)Nc1ccc(Cl)cc1 | 46
CC(C)C(=O)C1c2c(ncn2C(C)C)CCN1C(=O)c1cccnc1 (stereo not drawn) | -5
Cc1ccc(S(=O)(=O)N(C)c2cncc(C(=O)N3CCN(c4ccccn4)CC3)c2)cc1 | 2
Cn1c(CN2CCC(c3ccn[nH]3)C2)nc2ccccc21 (stereo not drawn) | 4
CCOC(=O)c1nc(Nc2cc(C)c(Cl)cc2OC)c2ccccc2n1 | -43
CCN(CC)Cc1c(C(=O)O)noc1C | -34
Cc1cc(C)n(CC(O)Cn2c3ccc(Cl)cc3c3cc(Cl)ccc32)n1 (stereo not drawn) | -36
c1ccc(CCN2CCn3c(Cn4cccn4)cnc3C2)cc1 | -7
Cc1ccc2[nH]c(C(=O)NCc3cccnc3)c(NC(=O)c3ccc(F)cc3)c2c1 | -4
Nc1nc(=S)c2[nH]cnc2[nH]1 | -87*
Cn1nnc2c1CCN(C(=O)c1ccco1)C2COCC1CC1 (stereo not drawn) | 2
O=C(O)CCC(=O)N1C[C@@H]2C[C@@H](CN(Cc3ccco3)C2)C1 | 8
O=C1CCc2cc(NC(=O)C3CC3)ccc2N1 | -3
COc1ncc(CN2CC[C@@H](c3ccc4ccccc4c3)[C@H](O)C2)cn1 | 1
CCOc1ccc(CC(=O)NCCc2sc(-c3ccc(Cl)cc3)nc2C)cc1 | -62
CC1=C(C(=O)NCCC2=CCCCC2)C2(CCN(S(C)(=O)=O)CC2)OC1=O | 21
O=C(Nc1cccc(-c2cc3ccccc3oc2=O)c1)c1ccc(Br)o1 | 23
CC1c2ncc(COCC3CC3)n2CCN1C (stereo not drawn) | 28
C=CCn1c(SCc2ccccn2)nc2c([nH]c3ccccc32)c1=O | 30
Cc1c(C(=O)N2CC(C)CC(C)C2)oc2ccc3c(c12)C(=O)CC1(CCCCCC1)O3 (stereo not drawn) | -99*
COc1cccc(-c2cc(C(=O)Nc3cnn(Cc4cccc(F)c4)c3)on2)c1 | -96*
O=C(c1ccc2c(c1)OCO2)N1CCc2c([nH]c3ccccc23)C1c1ccc(Cl)cc1 (stereo not drawn) | -83*
Cc1ccc(-c2nc(CNS(=O)(=O)c3ccc(C(C)C)cc3)c(C)o2)cc1 | -105*
Nc1cccc2nc3ccccc3cc12 | -99*
SMILES | Tgondii IFNg
Cc1nn(Cc2nc(-c3ccc(NC(=O)c4ccccc4)cc3)oc2C)c(C)c1C | -93*
CCOc1ccc2[nH]c(=O)c(CNCCO)cc2c1 | -101*
Cc1ccc(C)c(-c2coc(-c3ccc(NC(=O)CC(C)C)cc3)n2)c1 | -63
Cc1cc(C(=O)N2CCC3(CC2)CC(Oc2cccnc2)CO3)c(C)o1 (stereo not drawn) | 7
Cn1nc(CC2CCN(C(=O)c3cccc(=O)[nH]3)CC2)n(-c2ccccc2)c1=O | 28
Cc1ccc(C)c(N2CCN(C(=O)c3ccc(-n4nc(C(F)(F)F)c5c4CCCC5)cc3)CC2)c1 | 1
N#Cc1ccc(-c2ccc(C3[C@@H]4CN(C(=O)C5CCCCC5)C[C@H]3N4)cc2)cc1 (stereo partly drawn) | -46
Cc1nc(CC(=O)N2CCCC2c2ccc3c(NCc4ccccc4)n[nH]c3n2)cs1 (stereo not drawn) | -76*
CC(=O)N1C(Cn2cccn2)CC2CN(C(=O)C3CCOC3)CCC21 (stereo not drawn) | 8
CCc1nc(SCc2nnc(-c3ccc(C)cc3)o2)c2c(C)c(C)sc2n1 | -32
COc1cc(N2CCC3O[C@H](C(=O)NC(C)C)CC32)ncn1 (stereo partly drawn) | -40
CC(C)N1CCOCC2(CN(C(=O)c3ccn[nH]3)CCO2)C1 (stereo not drawn) | -9
Cc1nc(-c2ccc(F)cc2)sc1CCNC(=O)c1cccc(C(F)(F)F)c1 | -74*
CCc1ccccc1NC(=O)c1nc(Nc2ccc(C)cc2)c2ccccc2n1 | -86*
COc1cccc(-c2nc3c(s2)CN(S(=O)(=O)c2ccc(F)c(Cl)c2)CC3)c1 | -37
COc1ccc(F)c(F)c1C(=O)c1cnc(NC2CCN(S(C)(=O)=O)CC2)nc1N | -76*
CCCc1cc2c(cc1NC(=O)Cn1cc(C(C)C)nn1)OCO2 | 7
COc1ccc(-c2nc(N3CCCC3)c3ccccc3n2)cc1 | -63
O=C(c1nc(-c2ccc(Cl)cc2)n2c1CCCCC2)N1CCC2(CC1)OCCO2 | 118
COc1ccc(NC(=O)CN2C(=O)CCc3cc(S(=O)(=O)N4CCCCC4)ccc32)cc1OC | 8
CCn1c(=O)/c(=C2/Sc3ccc(OC)cc3N2C)s/c1=C1/C(=O)N(C)C(=S)N1C | -78*
Cc1cccnc1CN1CCN(Cc2ccnc3ccccc23)CC1 | 12
Cc1nc(-c2ccc(F)cc2)sc1CCNC(=O)c1ccc(C(C)(C)C)cc1 | -26
CN(C)CC(=O)N1CC[C@@H]2OCC[C@@]2(COCc2cccnc2)C1 | -1
CCOc1ccc(S(=O)(=O)N2CCC3(CC2)Nc2cc(OC)ccc2-n2cccc23)cc1 | -3
SMILES | Tgondii IFNg
O=C(Nc1ccccc1)N1CC[C@H]2CNS(=O)(=O)[C@@H]2CC1 | -1
O=C(c1ccccc1)c1c(Cl)cc(C(F)(F)F)cc1Cl | -3
CS(=O)(=O)N1CCc2ccc(NC(=O)CN3Cc4ccccc4C3)cc21 | -3
Cc1nnc(NC(=O)CSc2ccccn2)s1 | 10
Cc1c(-c2ccccc2)nnn1-c1cc(Cl)cc(Cl)c1 | 52
C1=C(CCNc2nc(-c3nnc(-c4ccccc4)o3)nc3ccccc23)CCCC1 | -99*
O=C(NC1CCCC1)N1CCC2(C1)c1ccccc1S(=O)(=O)N2Cc1ccc(F)cc1 (stereo not drawn) | 55
Cc1ccc(-c2nnc(-c3nc(NCCc4ccco4)c4ccccc4n3)o2)cc1 | 362
CC(NCC(=O)Nc1ccc(Cl)cc1F)c1nc(-c2ccccn2)no1 (stereo not drawn) | 0
Cc1cc(=O)n(CC(=O)N2CCC(CCN3CCOCC3)CC2)c2ccccc12 | 1
CNCC(O)Cn1c(C)c(C)c2ccccc21 (stereo not drawn) | -3
CC(C)NC(=O)N1C[C@H]2C[C@H](C(=O)Nc3ccccc3)[C@@H](C1)O2 | -5
Cc1csc2c(N3CCc4nnc(C5CCCO5)n4CC3)ncnc12 (stereo not drawn) | 1
O=C(c1ccccc1F)N1CCc2c([nH]c3ccccc23)C1c1ccccc1 (stereo not drawn) | 39
Cc1nc(-c2ccc(Cl)cc2)sc1-c1ccnc(SCc2ccccc2)n1 | -62
COc1cccc(Oc2c(F)c(F)c(Oc3cccc(OC)c3)c(F)c2F)c1 | -22
O=C(Nc1ccc(N2CCOCC2)c(F)c1)c1cc(-c2ccc3c(c2)OCO3)n[nH]1 | -60
CCS(=O)(=O)N(C)C1c2cc(C#N)ccc2OC(C)(C)C1O (stereo not drawn) | -7
CC1CCN(C(=O)CN(c2ccc(F)cc2)S(=O)(=O)c2ccc3c(c2)OCCO3)CC1 | -24
Clc1ccc(-c2nc(C34CC5CC(CC(C5)C3)C4)cs2)cc1 | 68
Cc1ccsc1CN(C)c1nc(-c2cccnc2)nc2c1cnn2C | -74*
Cc1ccc(C)n1CCN1CCN(C(=O)c2cccc(C(F)(F)F)c2)CC1 | -50

Assay outcomes: PubChem BioAssay, Broad Institute
